{"source": "the supplement of paper PMC10849652", "note": "Of roughly 8,800 targets only a part is listed; those with a hit were picked by preference. About 0.5% of all pairs of compound and target were hits."}
{"compound": "Cc1ccc(NC(=O)c2ccc(CN3CC[C@H](N(C)C)C3)c(C(F)(F)F)c2)cc1Nc1nccc(-c2cncnc2)n1 [bafetinib]", "assay": "log2 fold change, soluble protein after heating vs DMSO (PISA); higher = thermal stabilisation; K562 lysate, 10 uM; active = over 0.2 and 3.5 SD of the protein, either way, in both replicates (recomputed)", "how_it_was_run": "(§1)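 Dounce homogenisation of K562 pellets in PBS pH 7.4 with 1 mM MgCl2 produced a crude extract, used at 1 mg/mL protein. Exposure to 10 μM compound lasted 30 min, and aliquots were then heated for 3 min across 48°C-58°C, pooled and brought to 0.5% NP-40 at 4°C. The supernatant after 21,000xg for 90 min was quantified by TMTpro 16plex LC-MS/MS with channel sums equalised. Duplicate values are given as log-two fold change in thermal stability relative to solvent controls.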"}
{"target": "ATXN2 (UniProt Q99700)", "log2 fold change": "-0.012 (inactive)"}
{"target": "CHCHD2 (UniProt Q9Y6H1)", "sequence (Q9Y6H1 whole entry, looked up)": "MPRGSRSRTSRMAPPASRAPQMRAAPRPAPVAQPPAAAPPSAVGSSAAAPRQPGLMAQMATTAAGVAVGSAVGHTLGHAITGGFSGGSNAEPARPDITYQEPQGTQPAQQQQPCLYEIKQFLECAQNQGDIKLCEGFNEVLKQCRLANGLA", "log2 fold change": "0.288 (inactive)"}
{"target": "CDC40 (UniProt O60508)", "sequence (O60508 whole entry, looked up)": "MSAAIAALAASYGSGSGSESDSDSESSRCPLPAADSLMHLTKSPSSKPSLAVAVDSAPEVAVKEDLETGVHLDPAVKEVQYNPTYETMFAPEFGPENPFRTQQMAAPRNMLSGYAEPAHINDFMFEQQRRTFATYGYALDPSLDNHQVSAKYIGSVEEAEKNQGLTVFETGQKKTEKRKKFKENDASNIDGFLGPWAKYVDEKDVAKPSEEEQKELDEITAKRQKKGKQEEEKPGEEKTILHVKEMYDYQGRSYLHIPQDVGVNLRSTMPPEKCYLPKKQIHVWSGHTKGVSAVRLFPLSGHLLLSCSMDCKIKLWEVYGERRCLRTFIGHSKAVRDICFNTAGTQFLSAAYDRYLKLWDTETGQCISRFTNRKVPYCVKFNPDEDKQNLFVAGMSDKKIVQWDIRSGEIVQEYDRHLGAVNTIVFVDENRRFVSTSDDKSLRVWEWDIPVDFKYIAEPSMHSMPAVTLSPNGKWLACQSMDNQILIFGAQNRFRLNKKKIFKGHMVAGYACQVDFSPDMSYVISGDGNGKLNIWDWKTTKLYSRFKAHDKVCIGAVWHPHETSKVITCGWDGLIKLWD", "log2 fold change": "-0.033 (inactive)"}
{"target": "CCNK isoform 4 (UniProt O75909)", "sequence (O75909 whole entry, looked up)": "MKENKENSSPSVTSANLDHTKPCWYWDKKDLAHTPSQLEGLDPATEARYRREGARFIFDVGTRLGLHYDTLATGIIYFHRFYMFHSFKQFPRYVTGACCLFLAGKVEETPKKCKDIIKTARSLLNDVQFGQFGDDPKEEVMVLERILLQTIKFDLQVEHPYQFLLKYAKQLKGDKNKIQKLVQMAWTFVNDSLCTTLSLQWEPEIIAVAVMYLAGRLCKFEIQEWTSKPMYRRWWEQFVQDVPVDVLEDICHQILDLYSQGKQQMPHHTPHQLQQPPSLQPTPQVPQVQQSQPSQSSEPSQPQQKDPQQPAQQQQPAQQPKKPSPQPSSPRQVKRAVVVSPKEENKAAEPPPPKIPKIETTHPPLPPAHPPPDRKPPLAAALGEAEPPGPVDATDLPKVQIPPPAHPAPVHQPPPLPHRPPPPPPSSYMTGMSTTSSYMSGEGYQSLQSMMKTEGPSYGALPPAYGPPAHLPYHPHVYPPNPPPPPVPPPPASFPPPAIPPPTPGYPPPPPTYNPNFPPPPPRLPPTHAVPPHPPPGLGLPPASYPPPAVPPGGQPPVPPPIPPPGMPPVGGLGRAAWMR", "log2 fold change": "-0.051 (inactive)"}
{"target": "C18orf32 (UniProt Q8TCD1)", "sequence (Q8TCD1 whole entry, looked up)": "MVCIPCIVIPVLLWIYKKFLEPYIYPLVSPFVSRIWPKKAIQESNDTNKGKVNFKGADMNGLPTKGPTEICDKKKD", "log2 fold change": "-0.04 (inactive)"}
{"target": "CHAF1A (UniProt Q13111)", "log2 fold change": "-0.075 (inactive)"}
{"target": "CAMK2G isoform 8 (UniProt Q13555)", "sequence (Q13555 whole entry, looked up)": "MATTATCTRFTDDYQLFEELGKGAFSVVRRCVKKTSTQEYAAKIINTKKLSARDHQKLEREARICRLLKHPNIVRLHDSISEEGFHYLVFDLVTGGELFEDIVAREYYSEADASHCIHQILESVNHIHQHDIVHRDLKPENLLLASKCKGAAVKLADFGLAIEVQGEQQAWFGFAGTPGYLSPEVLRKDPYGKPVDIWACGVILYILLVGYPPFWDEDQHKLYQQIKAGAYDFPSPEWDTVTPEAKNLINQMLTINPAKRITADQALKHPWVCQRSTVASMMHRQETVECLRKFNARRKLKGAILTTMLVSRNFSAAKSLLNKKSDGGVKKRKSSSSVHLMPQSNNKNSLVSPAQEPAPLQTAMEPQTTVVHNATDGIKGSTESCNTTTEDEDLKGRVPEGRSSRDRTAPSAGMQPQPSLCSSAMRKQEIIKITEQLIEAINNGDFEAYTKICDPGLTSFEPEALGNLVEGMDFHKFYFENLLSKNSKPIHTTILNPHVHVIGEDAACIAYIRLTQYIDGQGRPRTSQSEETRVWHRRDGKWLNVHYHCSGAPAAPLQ", "log2 fold change": "0.001 (inactive)"}
{"target": "CBX1 (UniProt P83916)", "sequence (P83916 whole entry, looked up)": "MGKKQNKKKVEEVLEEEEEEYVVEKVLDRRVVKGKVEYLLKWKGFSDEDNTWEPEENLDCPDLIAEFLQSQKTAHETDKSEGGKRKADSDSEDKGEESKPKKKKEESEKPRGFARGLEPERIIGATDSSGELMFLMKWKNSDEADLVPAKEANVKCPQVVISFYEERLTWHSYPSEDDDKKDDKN", "log2 fold change": "0.025 (inactive)"}
{"target": "ATP5PF isoform 2 (UniProt P18859)", "sequence (P18859 whole entry, looked up)": "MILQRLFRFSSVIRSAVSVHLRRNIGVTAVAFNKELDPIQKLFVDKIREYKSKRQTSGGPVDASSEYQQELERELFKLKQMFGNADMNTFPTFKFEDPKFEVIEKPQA", "log2 fold change": "0.221 (inactive)"}
{"target": "CCNB1 (UniProt P14635)", "sequence (P14635 whole entry, looked up)": "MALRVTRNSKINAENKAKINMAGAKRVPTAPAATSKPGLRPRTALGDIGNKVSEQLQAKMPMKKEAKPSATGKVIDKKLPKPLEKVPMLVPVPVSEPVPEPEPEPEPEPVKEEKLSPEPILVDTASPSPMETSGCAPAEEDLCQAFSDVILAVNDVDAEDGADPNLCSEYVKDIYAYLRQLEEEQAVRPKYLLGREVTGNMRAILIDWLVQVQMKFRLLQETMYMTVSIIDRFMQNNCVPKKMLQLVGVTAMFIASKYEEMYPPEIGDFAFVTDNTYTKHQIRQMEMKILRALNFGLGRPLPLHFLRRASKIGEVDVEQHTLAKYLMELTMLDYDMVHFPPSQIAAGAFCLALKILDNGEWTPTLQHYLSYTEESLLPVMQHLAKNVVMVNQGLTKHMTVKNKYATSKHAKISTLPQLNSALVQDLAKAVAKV", "log2 fold change": "-0.004 (inactive)"}
{"target": "BCL2L12 (UniProt Q9HB09)", "sequence (Q9HB09 whole entry, looked up)": "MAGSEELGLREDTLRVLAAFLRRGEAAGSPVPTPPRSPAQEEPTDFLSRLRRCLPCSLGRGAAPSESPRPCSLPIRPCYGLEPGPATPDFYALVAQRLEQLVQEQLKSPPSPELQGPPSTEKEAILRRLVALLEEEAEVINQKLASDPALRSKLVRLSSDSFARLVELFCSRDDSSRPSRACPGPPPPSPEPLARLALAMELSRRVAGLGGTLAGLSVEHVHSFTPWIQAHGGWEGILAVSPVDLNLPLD", "log2 fold change": "-0.296 (inactive)"}
{"target": "ATP11A (UniProt P98196)", "log2 fold change": "-0.05 (inactive)"}
{"target": "CAMK1 (UniProt Q14012)", "log2 fold change": "-0.047 (inactive)"}
{"target": "CAMLG (UniProt P49069)", "sequence (P49069 whole entry, looked up)": "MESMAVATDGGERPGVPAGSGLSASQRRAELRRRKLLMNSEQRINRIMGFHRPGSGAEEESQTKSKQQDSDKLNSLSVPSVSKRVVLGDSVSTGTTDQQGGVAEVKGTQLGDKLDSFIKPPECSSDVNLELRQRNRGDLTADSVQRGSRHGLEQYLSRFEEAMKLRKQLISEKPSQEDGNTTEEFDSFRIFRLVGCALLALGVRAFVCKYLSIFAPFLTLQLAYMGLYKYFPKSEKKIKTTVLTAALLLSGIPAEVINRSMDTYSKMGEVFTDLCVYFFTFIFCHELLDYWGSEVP", "log2 fold change": "0 (inactive)"}
{"target": "CHAC2 (UniProt Q8WUX2)", "sequence (Q8WUX2 whole entry, looked up)": "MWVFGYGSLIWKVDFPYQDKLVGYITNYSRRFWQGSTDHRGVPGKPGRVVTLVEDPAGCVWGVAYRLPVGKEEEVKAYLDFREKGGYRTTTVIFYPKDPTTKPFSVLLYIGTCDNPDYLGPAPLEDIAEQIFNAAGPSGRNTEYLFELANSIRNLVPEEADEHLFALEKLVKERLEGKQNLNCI", "log2 fold change": "-0.018 (inactive)"}
{"target": "CANX isoform 2 (UniProt P27824)", "sequence (P27824 whole entry, looked up)": "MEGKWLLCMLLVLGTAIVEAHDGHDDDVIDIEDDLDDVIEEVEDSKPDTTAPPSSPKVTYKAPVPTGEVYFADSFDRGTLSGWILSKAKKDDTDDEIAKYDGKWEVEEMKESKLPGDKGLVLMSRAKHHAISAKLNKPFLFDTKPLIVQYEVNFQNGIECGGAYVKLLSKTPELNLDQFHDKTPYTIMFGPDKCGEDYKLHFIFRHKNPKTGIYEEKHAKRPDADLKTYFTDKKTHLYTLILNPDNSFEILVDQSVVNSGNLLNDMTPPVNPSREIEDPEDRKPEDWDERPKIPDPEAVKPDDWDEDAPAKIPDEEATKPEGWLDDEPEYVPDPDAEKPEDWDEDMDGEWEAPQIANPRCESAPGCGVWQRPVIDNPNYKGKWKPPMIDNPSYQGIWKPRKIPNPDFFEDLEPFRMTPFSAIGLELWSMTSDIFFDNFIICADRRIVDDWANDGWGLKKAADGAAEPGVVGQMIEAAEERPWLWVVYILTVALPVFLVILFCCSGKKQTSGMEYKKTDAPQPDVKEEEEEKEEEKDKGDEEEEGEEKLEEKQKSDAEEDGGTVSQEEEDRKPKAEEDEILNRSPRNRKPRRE", "log2 fold change": "0.017 (inactive)"}
{"target": "BRD2 isoform 2 (UniProt P25440)", "sequence (P25440 whole entry, looked up)": "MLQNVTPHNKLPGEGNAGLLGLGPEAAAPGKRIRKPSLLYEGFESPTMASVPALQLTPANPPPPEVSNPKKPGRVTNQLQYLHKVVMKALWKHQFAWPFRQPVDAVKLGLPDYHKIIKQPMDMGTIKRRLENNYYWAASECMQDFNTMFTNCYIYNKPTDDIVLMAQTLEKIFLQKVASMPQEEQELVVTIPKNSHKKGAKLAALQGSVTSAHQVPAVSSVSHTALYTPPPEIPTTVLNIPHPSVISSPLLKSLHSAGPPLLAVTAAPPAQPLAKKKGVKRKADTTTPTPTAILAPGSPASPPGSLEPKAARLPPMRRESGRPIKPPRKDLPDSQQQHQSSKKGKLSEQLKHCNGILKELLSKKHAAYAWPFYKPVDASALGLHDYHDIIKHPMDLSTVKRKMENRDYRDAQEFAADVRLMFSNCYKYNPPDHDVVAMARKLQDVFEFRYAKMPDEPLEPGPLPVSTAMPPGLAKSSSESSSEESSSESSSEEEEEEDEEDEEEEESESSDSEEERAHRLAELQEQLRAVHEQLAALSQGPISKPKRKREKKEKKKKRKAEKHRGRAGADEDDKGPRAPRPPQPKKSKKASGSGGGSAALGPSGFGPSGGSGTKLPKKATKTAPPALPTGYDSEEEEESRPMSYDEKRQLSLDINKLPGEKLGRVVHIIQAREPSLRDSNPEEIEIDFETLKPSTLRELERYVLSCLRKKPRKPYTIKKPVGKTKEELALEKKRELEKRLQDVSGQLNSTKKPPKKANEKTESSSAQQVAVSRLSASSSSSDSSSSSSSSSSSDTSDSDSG", "log2 fold change": "-0.131 (inactive)"}
{"compound": "Cc1cccc(CC(=O)N2CCc3c2ccc(-c2cn(C)c4ncnc(N)c24)c3F)n1", "assay": "log2 fold change, soluble protein after heating vs DMSO (PISA); higher = thermal stabilisation; K562 lysate, 10 uM; active = over 0.2 and 3.5 SD of the protein, either way, in both replicates (recomputed)", "how_it_was_run": "as §1"}
{"target": "BLOC1S6 (UniProt Q9UL45)", "log2 fold change": "-0.066 (inactive)"}
{"target": "BAG4 (UniProt O95429)", "log2 fold change": "0.004 (inactive)"}
{"target": "CCNC (UniProt P24863)", "log2 fold change": "0.015 (inactive)"}
{"target": "CALM2 (UniProt P0DP24)", "log2 fold change": "0.187 (inactive)"}
{"target": "CEP76 (UniProt Q8TAP6)", "log2 fold change": "0.027 (inactive)"}
{"target": "CDS2 (UniProt O95674)", "log2 fold change": "0.019 (inactive)"}
{"target": "CCAR2 (UniProt Q8N163)", "log2 fold change": "0.06 (inactive)"}
{"target": "CDKN2AIP (UniProt Q9NXV6)", "log2 fold change": "0.026 (inactive)"}
{"target": "BRD3 (UniProt Q15059)", "log2 fold change": "0.154 (inactive)"}
{"target": "CEP120 (UniProt Q8N960)", "log2 fold change": "0.129 (inactive)"}
{"target": "C18orf25 (UniProt Q96B23)", "log2 fold change": "-0.098 (inactive)"}
{"target": "CDAN1 (UniProt Q8IWY9)", "log2 fold change": "0.051 (inactive)"}
{"target": "ATAD1 (UniProt Q8NBU5)", "log2 fold change": "0.012 (inactive)"}
{"target": "CCT6A (UniProt P40227)", "log2 fold change": "-0.028 (inactive)"}
{"target": "C5orf51 (UniProt A6NDU8)", "log2 fold change": "-0.037 (inactive)"}
{"target": "CHCHD4 isoform 2 (UniProt Q8N4Q1)", "log2 fold change": "0.198 (inactive)"}
{"target": "CCPG1 isoform 5 (UniProt Q9ULG6)", "log2 fold change": "0.108 (inactive)"}
{"target": "CD63 (UniProt P08962)", "log2 fold change": "0.074 (inactive)"}
{"target": "CES2 isoform 4 (UniProt O00748)", "log2 fold change": "0.036 (inactive)"}
{"target": "CFDP1 (UniProt Q9UEE9)", "log2 fold change": "0.091 (inactive)"}
{"target": "AURKAIP1 (UniProt Q9NWT8)", "log2 fold change": "-0.04 (inactive)"}
{"target": "CCDC186 (UniProt Q7Z3E2)", "log2 fold change": "-0.064 (inactive)"}
{"target": "ATP13A1 (UniProt Q9HD20)", "log2 fold change": "0.043 (inactive)"}
{"target": "ATXN2 (UniProt Q99700)", "log2 fold change": "-0.006 (inactive)"}
{"target": "CHCHD2 (UniProt Q9Y6H1)", "log2 fold change": "-0.138 (inactive)"}
{"target": "CDC40 (UniProt O60508)", "log2 fold change": "0.006 (inactive)"}
{"target": "CCNK isoform 4 (UniProt O75909)", "log2 fold change": "0.109 (inactive)"}
{"target": "C18orf32 (UniProt Q8TCD1)", "log2 fold change": "0.047 (inactive)"}
{"target": "CHAF1A (UniProt Q13111)", "log2 fold change": "-0.005 (inactive)"}
{"target": "CAMK2G isoform 8 (UniProt Q13555)", "log2 fold change": "-0.07 (inactive)"}
{"target": "CBX1 (UniProt P83916)", "log2 fold change": "-0.138 (inactive)"}
{"target": "ATP5PF isoform 2 (UniProt P18859)", "log2 fold change": "-0.19 (inactive)"}
{"target": "CCNB1 (UniProt P14635)", "log2 fold change": "0.091 (inactive)"}
{"target": "BCL2L12 (UniProt Q9HB09)", "log2 fold change": "0.057 (inactive)"}
{"target": "ATP11A (UniProt P98196)", "log2 fold change": "0.1 (inactive)"}
{"target": "CAMK1 (UniProt Q14012)", "log2 fold change": "0.314 (active)"}
{"target": "CAMLG (UniProt P49069)", "log2 fold change": "-0.12 (inactive)"}
{"target": "CHAC2 (UniProt Q8WUX2)", "log2 fold change": "-0.198 (inactive)"}
{"target": "CANX isoform 2 (UniProt P27824)", "log2 fold change": "0.052 (inactive)"}
{"target": "BRD2 isoform 2 (UniProt P25440)", "log2 fold change": "-0.186 (inactive)"}
